According to PubChem BioAssay AID1159580 (chemical genetic matrix, 2015):
The whole screen tested about 5,500 compounds, of which about 2,000 (36%) were called active. Another 18% or so got no clear call; they are omitted. Rule as the data show it: active = normalized growth mostly below about 0.91 (no sharp cut-off); inconclusive = no clear call, values can overlap the other calls; inactive = mostly above about 0.92. The list shows a part of the results.

Assay: chemical genetic growth profiling, strain panel (AID 1159580);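 also: tested at 20 µM; growth read once vehicle control cultures reached saturation at 30 °C; 1 = growth at the plate median or of vehicle wells; lower values mean less growth of the strain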
Conditions: growth OD

Measured: normalized growth

C/C=C(\C)C(=O)O[C@H]1C[C@@H](OC(C)=O)[C@@]2(C(=O)OC)CO[C@@H]3C2[C@]12CO[C@](O)(C(=O)OC)[C@H]2[C@](C)(C12O[C@@]1(C)[C@H]1C[C@@H]2OC2OC=C[C@@]21O)[C@@H]3O (some centres not stated)
inactive: S. cerevisiae deletion strains, locus YJR075W, strain HOC1, active compounds read low 0.998 | S. cerevisiae deletion strains, locus YKL009W, strain mrt4, active compounds read low 0.996 | S. cerevisiae deletion strains, locus YKL068W, active compounds read low 0.987 | S. cerevisiae deletion strains, locus YKL085W, strain MDH1 (second series), active compounds read low 0.998 | S. cerevisiae deletion strains, locus YKL085W, strain MDH1, active compounds read low 0.998 | S. cerevisiae deletion strains, locus YKL160W, strain elf1, active compounds read low 0.954 | S. cerevisiae deletion strains, locus YKL190W, strain CNB1, active compounds read low 0.997 | S. cerevisiae deletion strains, locus YKR001C, strain vps1, active compounds read low 0.988 | S. cerevisiae deletion strains, locus YKR026C, strain gcn3, active compounds read low 0.992 | S. cerevisiae deletion strains, locus YKR091W, strain srl3, active compounds read low 0.964 | S. cerevisiae deletion strains, locus YLL001W, strain dnm1, active compounds read low 0.965 | S. cerevisiae deletion strains, locus YLL026W, active compounds read low 0.978 | S. cerevisiae deletion strains, locus YLL041C, strain sdh2, active compounds read low 0.975 | S. cerevisiae deletion strains, locus YLR027C, strain aat2, active compounds read low 0.991 | S. cerevisiae deletion strains, locus YLR039C, strain RIC1, active compounds read low 1.04 | S. cerevisiae deletion strains, locus YLR058C, strain SHM2, active compounds read low 0.982 | S. cerevisiae deletion strains, locus YLR102C, strain apc9, active compounds read low 0.979 | S. cerevisiae deletion strains, locus YLR113W, strain HOG1, active compounds read low 1.02 | S. cerevisiae deletion strains, locus YLR221C, strain rsa3, active compounds read low 0.999 | S. cerevisiae deletion strains, locus YLR258W, strain gsy2, active compounds read low 0.969 | S. cerevisiae deletion strains, locus YLR262C, strain YPT6 (second series), active compounds read low 0.968 | S. cerevisiae deletion strains, locus YLR262C, strain YPT6, active compounds read low 1.03 | S. cerevisiae deletion strains, locus YLR268W, strain sec22, active compounds read low 0.913 | S. cerevisiae deletion strains, locus YLR320W, strain mms22, active compounds read low 0.992 | S. cerevisiae deletion strains, locus YLR330W, strain CHS5, active compounds read low 0.996 | S. cerevisiae deletion strains, locus YLR342W, strain FKS1 (second series), active compounds read low 1.05 | S. cerevisiae deletion strains, locus YLR342W, strain FKS1, active compounds read low 0.983 | S. cerevisiae deletion strains, locus YLR357W, strain rsc2, active compounds read low 0.978 | S. cerevisiae deletion strains, locus YLR370C, strain arc18, active compounds read low 0.987 | S. cerevisiae deletion strains, locus YLR371W, strain rom2, active compounds read low 0.971 | S. cerevisiae deletion strains, locus YLR384C, strain iki3, active compounds read low 0.976 | S. cerevisiae deletion strains, locus YLR418C, strain cdc73, active compounds read low 1 | S. cerevisiae deletion strains, locus YML016C, strain PPZ1, active compounds read low 0.985 | S. cerevisiae deletion strains, locus YML032C, strain rad52, active compounds read low 0.957 | S. cerevisiae deletion strains, locus YML120C, strain ndi1, active compounds read low 0.979 | S. cerevisiae deletion strains, locus YML124C, strain tub3, active compounds read low 0.99 | S. cerevisiae deletion strains, locus YMR058W, strain fet3, active compounds read low 0.973 | S. cerevisiae deletion strains, locus YMR078C, strain ctf18, active compounds read low 0.963 | S. cerevisiae deletion strains, locus YMR125W, strain sto1, active compounds read low 0.958 | S. cerevisiae deletion strains, locus YMR129W, active compounds read low 0.991 | S. cerevisiae deletion strains, locus YMR205C, strain PFK2, active compounds read low 0.984 | S. cerevisiae deletion strains, locus YMR223W, strain ubp8, active compounds read low 0.998 | S. cerevisiae deletion strains, locus YMR231W, strain pep5, active compounds read low 0.968 | S. cerevisiae deletion strains, locus YMR263W, strain SAP30, active compounds read low 0.987 | S. cerevisiae deletion strains, locus YMR307W, strain GAS1, active compounds read low 0.987 | S. cerevisiae deletion strains, locus YNL067W, strain RPL9B, active compounds read low 0.979 | S. cerevisiae deletion strains, locus YNL071W, strain lat1, active compounds read low 0.983 | S. cerevisiae deletion strains, locus YNL128W, strain TEP1, active compounds read low 0.993 | S. cerevisiae deletion strains, locus YNL153C, strain GIM3, active compounds read low 0.988 | S. cerevisiae deletion strains, locus YNL183C, strain NPR1, active compounds read low 0.972 | S. cerevisiae deletion strains, locus YNL209W, strain ssb2, active compounds read low 0.989 | S. cerevisiae deletion strains, locus YNL233W, strain BNI4, active compounds read low 0.98 | S. cerevisiae deletion strains, locus YNL248C, strain rpa49, active compounds read low 0.967 | S. cerevisiae deletion strains, locus YNL250W, strain rad50, active compounds read low 0.981 | S. cerevisiae deletion strains, locus YNL271C, strain bni1, active compounds read low 0.97 | S. cerevisiae deletion strains, locus YNL298W, strain CLA4, active compounds read low 0.968 | S. cerevisiae deletion strains, locus YNL307C, strain MCK1, active compounds read low 0.983 | S. cerevisiae deletion strains, locus YNL322C, strain KRE1 (second series), active compounds read low 0.977 | S. cerevisiae deletion strains, locus YNL322C, strain KRE1, active compounds read low 0.995 | S. cerevisiae deletion strains, locus YNR049C, strain mso1, active compounds read low 0.976 | S. cerevisiae deletion strains, locus YNR052C, strain pop2, active compounds read low 0.973 | S. cerevisiae deletion strains, locus YOL006C, strain TOP1, active compounds read low 0.926 | S. cerevisiae deletion strains, locus YOL012C, strain htz1 0.809 | S. cerevisiae deletion strains, locus YOL147C, strain pex11, active compounds read low 0.981 | S. cerevisiae deletion strains, locus YOR001W, strain rrp6, active compounds read low 0.995 | S. cerevisiae deletion strains, locus YOR061W, strain CKA2, active compounds read low 0.989 | S. cerevisiae deletion strains, locus YOR069W, strain VPS5, active compounds read low 0.982 | S. cerevisiae deletion strains, locus YOR070C, strain gyp1, active compounds read low 1 | S. cerevisiae deletion strains, locus YOR080W, strain dia2, active compounds read low 0.991 | S. cerevisiae deletion strains, locus YOR083W, strain WHI5, active compounds read low 0.968 | S. cerevisiae deletion strains, locus YOR106W, strain vam3, active compounds read low 0.938 | S. cerevisiae deletion strains, locus YOR136W, strain idh2, active compounds read low 0.974 | S. cerevisiae deletion strains, locus YOR144C, strain elg1, active compounds read low 0.973 | S. cerevisiae deletion strains, locus YOR184W, strain ser1, active compounds read low 0.967 | S. cerevisiae deletion strains, locus YOR231W, strain MKK1, active compounds read low 0.989 | S. cerevisiae deletion strains, locus YOR265W, strain rbl2, active compounds read low 0.984 | S. cerevisiae deletion strains, locus YOR270C, strain vph1, active compounds read low 0.93 | S. cerevisiae deletion strains, locus YOR290C, strain snf2, active compounds read low 0.946 | S. cerevisiae deletion strains, locus YOR316C, strain cot1, active compounds read low 0.977 | S. cerevisiae deletion strains, locus YPL051W, strain arl3, active compounds read low 0.98 | S. cerevisiae deletion strains, locus YPL055C, strain LGE1, active compounds read low 1.01 | S. cerevisiae deletion strains, locus YPL078C, strain atp4, active compounds read low 0.942 | S. cerevisiae deletion strains, locus YPL106C, strain sse1, active compounds read low 1 | S. cerevisiae deletion strains, locus YPL240C, strain hsp82, active compounds read low 0.985 | S. cerevisiae deletion strains, locus YPL241C, strain CIN2, active compounds read low 1 | S. cerevisiae deletion strains, locus YPL256C, strain CLN2, active compounds read low 0.971 | S. cerevisiae deletion strains, locus YPR119W, strain clb2, active compounds read low 0.991 | S. cerevisiae deletion strains, locus YPR141C, strain kar3, active compounds read low 0.977 | S. cerevisiae deletion strains, locus YPR163C, strain tif3, active compounds read low 0.97 | S. cerevisiae deletion strains, locus YPR167C, strain met16, active compounds read low 0.978 | S. cerevisiae deletion strains, strain wtn01, active compounds read low 0.948 | S. cerevisiae strains, strain wild type, active compounds read low 0.994
